Results as given in PubChem BioAssay AID1159580 (chemical genetic matrix, 2015).
Values joined by “and” are separate entries in the source; they are usually repeats but may differ in a detail not shown here. Equal values may be shown once. The campaign covered roughly 5,500 compounds. About 2,000 (36%) were called active. About 18% were inconclusive and are not listed. Cut-off read from the data, not from the text of the source: active = normalized growth mostly below about 0.91 (no sharp cut-off); inconclusive = no clear call, values can overlap the other calls; inactive = mostly above about 0.92. The list shows a part of the results.

Test: chemical genetic growth profiling, strain panel (AID 1159580);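 note: tested at 20 µM; growth read once vehicle control cultures reached saturation at 30 °C; 1 = growth at the plate median or of vehicle wells; lower values mean less growth of the strain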
Conditions: S. cerevisiae deletion strains, growth OD

Measured: normalized growth

CCN(CC)CCNC(=O)c1cc(Cl)c(N)cc1OC
inactive: locus YAL013W, strain DEP1, stronger effect = lower value 1.01 | locus YAL021C, strain ccr4, stronger effect = lower value 0.992 | locus YAL026C, strain drs2, stronger effect = lower value 0.998 | locus YAL030W, strain snc1, stronger effect = lower value 0.974 | locus YAL040C, strain CLN3, stronger effect = lower value 0.981 | locus YBL061C, strain skt5, stronger effect = lower value 0.976 | locus YBR009C, strain hhf1, stronger effect = lower value 0.987 | locus YBR021W, strain FUR4, stronger effect = lower value 1.02 | locus YBR023C, strain chs3, stronger effect = lower value 0.984 | locus YBR171W, strain sec66, stronger effect = lower value 0.979 | locus YBR229C, strain ROT2, stronger effect = lower value 1.01 | locus YBR231C, strain swc5, stronger effect = lower value 0.996 | locus YBR279W, strain paf1, stronger effect = lower value 0.992 | locus YCL011C, strain gbp2, stronger effect = lower value 0.94 | locus YCL016C, strain dcc1, stronger effect = lower value 0.948 | locus YCL029C, strain bik1, stronger effect = lower value 0.993 | locus YCL061C, strain MRC1 (second series), stronger effect = lower value 1.01 | locus YCL061C, strain MRC1, stronger effect = lower value 0.988 | locus YCL069W, strain vba3, stronger effect = lower value 0.985 | locus YCR088W, strain abp1, stronger effect = lower value 0.991 | locus YDL005C, strain med2, stronger effect = lower value 0.986 | locus YDL035C, strain GPR1, stronger effect = lower value 1.01 | locus YDL040C, strain nat1, stronger effect = lower value 0.988 | locus YDL074C, strain BRE1, stronger effect = lower value 1.02 | locus YDL101C, strain DUN1, stronger effect = lower value 1 | locus YDL134C, strain PPH21, stronger effect = lower value 1.01 | locus YDL185W, strain tfp1, stronger effect = lower value 0.996 | locus YDL192W, strain arf1, stronger effect = lower value 1.01 | locus YDR001C, strain nth1, stronger effect = lower value 0.968 | locus YDR069C, strain doa4, stronger effect = lower value 0.962 | locus YDR101C, strain arx1, stronger effect = lower value 0.985 | locus YDR137W, strain rgp1, stronger effect = lower value 0.967 | locus YDR150W, strain NUM1, stronger effect = lower value 1.02 and 1.01 | locus YDR159W, strain sac3, stronger effect = lower value 1.01 | locus YDR162C, strain NBP2, stronger effect = lower value 1.01 | locus YDR195W, strain ref2 0.974 | locus YDR297W, strain sur2, stronger effect = lower value 0.984 | locus YDR318W, strain mcm21, stronger effect = lower value 0.996 | locus YDR334W, strain swr1, stronger effect = lower value 0.93 | locus YDR335W, strain msn5, stronger effect = lower value 0.976 | locus YDR363W, strain ESC2, stronger effect = lower value 1.02 | locus YDR388W, stronger effect = lower value 0.995 | locus YDR392W, strain spt3, stronger effect = lower value 0.975 | locus YDR502C, strain sam2, stronger effect = lower value 0.988 | locus YEL003W, strain gim4, stronger effect = lower value 0.994 | locus YEL037C, strain rad23, stronger effect = lower value 0.976 | locus YEL061C, strain CIN8 (second series), stronger effect = lower value 0.978 | locus YEL061C, strain CIN8, stronger effect = lower value 1.01 | locus YER002W, strain NOP16, stronger effect = lower value 0.994 | locus YER015W, strain faa2, stronger effect = lower value 0.979 | locus YER016W, strain bim1, stronger effect = lower value 0.994 | locus YER110C, stronger effect = lower value 0.994 | locus YER111C, strain swi4, stronger effect = lower value 0.988 | locus YER155C, strain BEM2 (second series), stronger effect = lower value 1.03 | locus YER155C, strain BEM2, stronger effect = lower value 0.999 | locus YER167W, strain BCK2, stronger effect = lower value 1.01 | locus YFR010W, strain ubp6, stronger effect = lower value 0.969 | locus YGL078C, strain dbp3, stronger effect = lower value 0.997 | locus YGL086W, strain mad1, stronger effect = lower value 0.993 | locus YGL167C, strain pmr1, stronger effect = lower value 0.972 | locus YGL173C, strain kem1, stronger effect = lower value 0.98 | locus YGL227W, strain vid30, stronger effect = lower value 0.977 | locus YGL240W, strain doc1, stronger effect = lower value 1.01 | locus YGL248W, strain PDE1, stronger effect = lower value 1.01 | locus YGL253W, strain hxk2, stronger effect = lower value 0.981 | locus YGR078C, strain PAC10, stronger effect = lower value 1.02 | locus YGR135W, strain pre9, stronger effect = lower value 0.998 | locus YGR229C, strain SMI1, stronger effect = lower value 1.01 and 1.02 | locus YGR252W, strain gcn5, stronger effect = lower value 0.958 | locus YHR013C, strain ard1, stronger effect = lower value 0.955 | locus YHR027C, strain rpn1, stronger effect = lower value 0.963 | locus YHR030C, strain SLT2, stronger effect = lower value 1.01 and 1.07 | locus YHR079C, strain IRE1 (second series), stronger effect = lower value 0.994 | locus YHR079C, strain IRE1, stronger effect = lower value 1.07 | locus YHR094C, strain hxt1, stronger effect = lower value 0.992 | locus YHR129C, strain ARP1, stronger effect = lower value 1 | locus YHR142W, strain chs7, stronger effect = lower value 0.939 | locus YHR200W, strain rpn10, stronger effect = lower value 0.994 | locus YIL066C, strain RNR3, stronger effect = lower value 1.02 | locus YIL073C, strain SPO22, stronger effect = lower value 1.02 | locus YIL125W, strain kgd1, stronger effect = lower value 0.993 | locus YIR030C, strain dcg1, stronger effect = lower value 1 | locus YJL092W, strain hpr5, stronger effect = lower value 0.978 | locus YJL095W, strain BCK1 (second series), stronger effect = lower value 0.978 | locus YJL095W, strain BCK1, stronger effect = lower value 1 and 1.04 | locus YJL115W, strain asf1, stronger effect = lower value 0.953 | locus YJL129C, strain trk1, stronger effect = lower value 0.997 | locus YJL134W, strain LCB3, stronger effect = lower value 1.01 | locus YJL154C, strain vps35, stronger effect = lower value 0.971 | locus YJL164C, strain tpk1, stronger effect = lower value 1.01 | locus YJL166W, strain qcr8, stronger effect = lower value 0.956 | locus YJL168C, strain set2, stronger effect = lower value 0.992 | locus YJL187C, strain SWE1 (second series), stronger effect = lower value 1.02 | locus YJL187C, strain SWE1, stronger effect = lower value 0.989 | locus YJR043C, strain POL32, stronger effect = lower value 0.996 | locus YJR066W, strain TOR1, stronger effect = lower value 1
